JMJD2A Tudor inh – qHTS Assay for Inhibitors of JMJD2A-Tudor Domain; Lysine-specific demethylase 4A (Homo sapiens), O75164; AlphaScreen JMJD2A-Tudor / H3K4me3 peptide binding; Potency, µM (titrated, usually from 114 µM), for the others: top-dose activity change, negative = inhibition, most hits filed as inhibitors; 390,000 tested, 4.4% active; AID 504339, 2011; also: % is scaled to controls: 0 for no effect and ±100 for the full control effect; nearly all actives have a fitted effect of over 50% in size
G9a block – qHTS Assay for Inhibitors of Histone Lysine Methyltransferase G9a; Histone-lysine N-methyltransferase EHMT2 (Homo sapiens), Q96KQ7; G9a H3K9 monomethylation, AlphaScreen, 2 h; Potency, µM (top dose mostly 102 µM), for the others: at the highest dose activity, negative = inhibition, hits mostly inhibitors; 350,000 tested, 8.8% active; AID 504332, 2011; also: % is scaled to controls: 0 for no effect and ±100 for the full control effect; nearly all actives have a fitted effect of over 75% in size
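Methyltransferase reactions run at room temperature for 2 h (20 nM enzyme, 500 nM biotin-H3K9 peptide, 20 uM SAM) after a 15 min compound preincubation; product detected by AlphaScreen beads and anti-H3K9me1 antibody.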
HP1b chromo inh – HTS for Inhibitors of HP1-beta Chromodomain Interactions with Methylated Histone Tails; Chromobox protein homolog 1 (Homo sapiens), P83916; AlphaScreen HP1-beta / biotin-H3K9me3 peptide binding; Potency, µM (doses to about 114 µM), without a hit: at the top dose activity change, negative = inhibition, actives largely listed as inhibitors; 390,000 tested, 0.56% active; AID 540317, 2011; also: nearly all actives have a fitted effect of over 70% in size
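Compound inhibition of the preformed complex between 50 nM HP1-beta and 50 nM biotinylated H3K9me3 peptide was read by AlphaScreen. Buffer was PBS pH 7.4 with 0.01% Tween-20. Incubations ran 30 min at room temperature, with 10 ug/mL donor/acceptor beads.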
L3MBTL1 inh – qHTS Assay for the Inhibitors of L3MBTL1. 230,000 tested, 0.66% active. AlphaScreen L3MBTL1–H3K9me1 peptide binding. Potency, µM (top dose mostly 57.1 µM), for the others: at the highest dose activity, negative = inhibition, usual class: inhibitors. AID 485360, 2010. Lethal(3)malignant brain tumor-like protein 1 (Homo sapiens), Q9Y468; also: % is scaled to controls: 0 for no effect and ±100 for the full control effect; nearly all actives have a fitted effect of over 60% in size
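Displacement of a biotinylated histone H3(1-15) peptide monomethylated at Lys9 (75 nM) from L3MBTL1 (50 nM) was measured by AlphaScreen after a 30 min room-temperature compound incubation; cefsulodin titration served as intraplate control.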
Sfp inh – qHTS Assay for Inhibitors of Bacillus subtilis Sfp phosphopantetheinyl transferase (PPTase); 4'-phosphopantetheinyl transferase ffp (Bacillus subtilis), Q9F4F7; 310,000 tested, 3.5% active; Biochemical Sfp PPTase activity, qHTS; Potency, µM, for the others: largest response in the series, negative = inhibition, most hits filed as inhibitors;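 also: the enzyme is Sfp with the accession as filed and its product quenches rhodamine fluorescence; 0% = enzyme reaction without inhibitor and -100% = no enzyme wells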
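Fluorescence-quenching assay: 15 nM Sfp-PPTase preincubated 15 min at room temperature with compound, then 5 uM rhodamine-CoA and 12.5 uM BHQ-2-labelled YbbR peptide added. Fluorescence (ex 525/em 598 nm) read at start and after 30 min; difference gives rate.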
BAZ2B inh – qHTS Assay for Inhibitors of BAZ2B | AlphaScreen BAZ2B-H3K14Ac peptide displacement | Potency, µM (highest dose often 114 µM), for the others: at the highest dose activity change, negative = inhibition, usual class: inhibitors | 360,000 tested, 4.4% active | AID 504333, 2011; also: % is scaled to controls: 0 for no effect and ±100 for the full control effect; nearly all actives have a fitted effect of over 60% in size
Target sequence (Q9UIF8 whole entry, looked up): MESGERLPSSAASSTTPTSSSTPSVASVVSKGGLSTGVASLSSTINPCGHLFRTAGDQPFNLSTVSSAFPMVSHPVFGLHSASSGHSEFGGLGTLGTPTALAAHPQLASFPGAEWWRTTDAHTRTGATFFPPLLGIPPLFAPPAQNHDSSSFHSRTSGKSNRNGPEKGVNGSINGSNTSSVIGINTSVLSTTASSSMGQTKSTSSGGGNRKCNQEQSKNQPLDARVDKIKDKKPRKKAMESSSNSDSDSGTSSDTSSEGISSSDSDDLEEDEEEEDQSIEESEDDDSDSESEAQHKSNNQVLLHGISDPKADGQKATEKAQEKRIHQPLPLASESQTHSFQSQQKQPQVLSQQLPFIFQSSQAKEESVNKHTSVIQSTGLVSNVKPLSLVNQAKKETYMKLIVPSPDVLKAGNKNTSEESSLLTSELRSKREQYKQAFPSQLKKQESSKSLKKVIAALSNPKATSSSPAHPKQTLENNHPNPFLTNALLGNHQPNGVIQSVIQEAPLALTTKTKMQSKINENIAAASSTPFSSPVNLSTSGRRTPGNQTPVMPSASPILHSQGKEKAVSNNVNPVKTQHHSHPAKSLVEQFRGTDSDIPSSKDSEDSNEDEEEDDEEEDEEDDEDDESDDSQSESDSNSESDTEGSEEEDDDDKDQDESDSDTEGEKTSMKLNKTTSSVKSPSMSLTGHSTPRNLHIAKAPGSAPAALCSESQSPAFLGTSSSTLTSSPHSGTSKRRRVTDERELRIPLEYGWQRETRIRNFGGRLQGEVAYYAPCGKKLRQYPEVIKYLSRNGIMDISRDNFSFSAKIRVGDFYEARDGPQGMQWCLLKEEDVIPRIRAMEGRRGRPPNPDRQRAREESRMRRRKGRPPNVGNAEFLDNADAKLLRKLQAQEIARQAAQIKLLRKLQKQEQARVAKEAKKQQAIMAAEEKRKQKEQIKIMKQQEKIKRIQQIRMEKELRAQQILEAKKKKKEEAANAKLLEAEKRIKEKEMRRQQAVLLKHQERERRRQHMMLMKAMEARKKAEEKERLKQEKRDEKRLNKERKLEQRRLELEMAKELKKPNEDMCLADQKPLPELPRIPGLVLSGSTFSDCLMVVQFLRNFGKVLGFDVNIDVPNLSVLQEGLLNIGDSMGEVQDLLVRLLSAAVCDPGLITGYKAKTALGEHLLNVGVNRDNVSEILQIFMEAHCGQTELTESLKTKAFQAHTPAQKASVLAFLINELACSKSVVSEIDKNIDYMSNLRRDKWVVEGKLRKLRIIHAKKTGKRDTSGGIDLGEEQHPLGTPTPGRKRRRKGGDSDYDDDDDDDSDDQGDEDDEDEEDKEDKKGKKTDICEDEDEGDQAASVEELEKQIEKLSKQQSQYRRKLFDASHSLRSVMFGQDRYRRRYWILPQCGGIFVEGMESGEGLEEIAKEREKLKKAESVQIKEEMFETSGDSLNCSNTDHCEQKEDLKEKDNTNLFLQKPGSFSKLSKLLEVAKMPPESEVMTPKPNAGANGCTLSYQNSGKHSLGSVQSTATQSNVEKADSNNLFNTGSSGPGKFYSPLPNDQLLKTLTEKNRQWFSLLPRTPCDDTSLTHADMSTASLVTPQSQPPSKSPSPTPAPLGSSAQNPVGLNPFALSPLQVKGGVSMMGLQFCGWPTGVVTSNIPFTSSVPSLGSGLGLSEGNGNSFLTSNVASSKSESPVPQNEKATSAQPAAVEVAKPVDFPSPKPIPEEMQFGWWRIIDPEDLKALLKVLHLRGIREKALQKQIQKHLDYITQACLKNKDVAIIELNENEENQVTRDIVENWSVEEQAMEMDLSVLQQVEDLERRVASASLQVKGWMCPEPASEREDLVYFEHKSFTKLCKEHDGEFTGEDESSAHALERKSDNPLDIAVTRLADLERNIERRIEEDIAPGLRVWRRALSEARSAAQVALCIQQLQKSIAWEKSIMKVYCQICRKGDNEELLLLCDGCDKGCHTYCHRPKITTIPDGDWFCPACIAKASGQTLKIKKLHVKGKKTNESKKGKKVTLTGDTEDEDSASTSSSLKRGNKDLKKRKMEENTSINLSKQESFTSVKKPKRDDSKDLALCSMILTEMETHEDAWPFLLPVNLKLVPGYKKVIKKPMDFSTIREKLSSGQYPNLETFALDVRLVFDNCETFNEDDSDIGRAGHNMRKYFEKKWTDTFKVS
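Complex of BAZ2B and biotin-H3K14Ac (50 nM apiece) forms over 30 min at RT, then faces library compounds up to 110 uM for another 30 min; AlphaScreen beads added, 20 min dark incubation, luminescence read.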
* hit, by the source's call; ? = inconclusive; / = no result shown; [ ] = another dose, or the depositor's remark. Rows were chosen to be rich in hits. Some 12% of all compounds tested hit in one or more screens of this group. Calls follow the shape of the dose curve; as a rule, active = well fitted curve in the direction sought with a large enough effect; inconclusive = small, poorly fitted or top-dose-only effect, or another doubt; inactive = no such curve, though single readings can be large; an effect the other way counts as inactive or inconclusive. Potency is read from the fitted curve at half-maximal effect.

SMILES	JMJD2A Tudor inh	G9a block	HP1b chromo inh	L3MBTL1 inh	Sfp inh	BAZ2B inh
Cc1cc(C2=CC(C)(c3cc(C)oc3C)Nc3nc(C(F)(F)F)nn32)c(C)o1 (configuration not stated)	/	?	/	-7%	13µM*	56µM*
CCc1nnc(SCC(=O)Nc2ccc(C(C)=O)cc2)nc1CC	-16%	-6%[12.7 µM]	-1%	/	-2%	56µM*
CC(NC(=O)C1CCC1)c1ccc2c(c1)OCO2 (configuration not stated)	-7%	16%[12.7 µM]	24%	/	12%	10%
FC(F)(F)c1cc(NC(=S)NC23CC4CC(CC(C4)C2)C3)cc(C(F)(F)F)c1	/	/	/	/	9%	/
CCOC(=O)c1c(S(=O)(=O)N2CCC(C(=O)Nc3cccc(C#N)c3)CC2)c(C)n(C)c1C	-16%	-5%[59 µM]	12%	/	/	-8%
COc1ccc2nc(C)cc(SCC(=O)N/N=C/c3ccc(O)cc3O)c2c1	-1%	18%[59 µM]	24%	-5%	19%	0%
CC(=O)c1cccc(S(=O)(=O)N2CCN(c3nc(-c4cccs4)nc4ccccc34)CC2)c1	-20%	/	19%	/	/	/
COc1ccc(C2CC(c3ccccc3C)n3nc(N)nc3N2)cc1 (configuration not stated)	-34%	?	-12%	6%	19%	?
Oc1ccccc1-c1n[nH]c(=S)n1Cc1ccccc1	20µM*	2.8µM*	12%	/	9%	?
Cn1c2c(c(=O)[nH]c1=O)C(c1ccc(O)cc1)C1=C(N2)c2ccccc2C1=O (configuration not stated)	50µM*	35µM*	35µM*	/	-22%	2%
Cn1cccc1Cc1nnc(SCC(=O)N2CCCCCC2)n1CCc1ccccc1	-19%	50µM*	44%	/	-9%	-35%
CCN(CC)S(=O)(=O)c1ccc(/C=C/C(=O)Nc2ccc(N3CCOCC3)cc2)cc1	?	45µM*	-18%	-27%	9%	?
Cc1ccc(N2C(=O)Cc3ccccc3C2=O)cc1	-28%	-14%	-7%	/	7%	-22%
COc1cccc(NC(=O)CCN2CCN(CCO)CC2)c1	5%	?	19%	/	/	0%
c1ccc(Oc2nc(NC3CCCCC3)c3[nH]cnc3n2)cc1	/	-23%[59 µM]	/	/	-16%	/
O=C1SC(c2ccccc2)=N/C1=C/c1ccco1	?	50µM*	-13%	-6%	-4%	-30%
CNCC(O)c1cccc(O)c1 (configuration not stated)	/	-32%[2.33 µM]	/	/	-8%	/
C/C(=C\c1ccccc1)CN1CCN(c2ccccc2F)CC1	5µM*	?	?	/	?	-38%
CCOc1ccc(-n2cc(-c3ccccc3)c3c(N4CCN(c5ccccc5OC)CC4)ncnc32)cc1	?	-9%[59 µM]	-29%	/	/	?
CCCC(C)(C)C(=O)Nc1ccc(Cl)cc1	/	/	/	/	-5%	/
COc1ccccc1Nc1nc(NCCCN(C)C)nc(N)c1[N+](=O)[O-]	?	50µM*	-15%	-29%	-27%	?
CCCCSc1ncnc2c1c(-c1ccccc1)cn2-c1cccc(F)c1	75%	54%[59 µM]	92%	/	/	55%
Cc1ccc(C(=O)CC(C(=O)O)P(=O)(c2ccccc2)c2ccccc2)cc1 (configuration not stated)	-21%	71µM*	5%	3%	18%	-26%
COc1cc(NC(=O)C2CCCN(S(=O)(=O)c3cn(C)cn3)C2)cc(OC)c1 (configuration not stated)	-11%	17%[59 µM]	14%	/	/	-5%
Cn1c(C(=O)NCc2ccc(F)cc2)cc2cc(S(=O)(=O)N3CCCCC3)ccc21	-25%	5%[59 µM]	29%[57 µM]	/	/	0%
SMILES	JMJD2A Tudor inh	G9a block	HP1b chromo inh	L3MBTL1 inh	Sfp inh	BAZ2B inh
Cc1cc(O)c(-c2cc(O)c(C)cc2O)cc1O	5µM*	2µM*	1.8µM*	-20%	2.5µM*	50µM*
CC(=O)Nc1ccc(S(=O)(=O)NCc2cccn2Cc2cccc(C)c2)cc1	?	8%[12.7 µM]	-4%	/	/	-32%
COc1cccc(Cn2c(=O)n(-c3ccccc3C)c(=O)c3c2c2cc(C)ccc2n3C)c1	10%	?	45%	/	/	-20%
CC1Cn2c(C(=O)NCc3ccccc3Cl)cc3cccc(c32)S1 (configuration not stated)	34%	2%[59 µM]	84%	/	/	-6%
Cc1ccccc1C(=O)Nc1nnc2n1CCS2	?	8.9µM*	9%[57 µM]	/	/	?
CCN(C(=O)c1cn(CC(C)C)c(=O)c2cc(OC)c(OC)cc12)c1cc(OC)ccc1OC	-19%	3%[59 µM]	5%	/	/	1%
Cc1ccc(OCC(=O)c2cc(C)n(C)c2C)c([N+](=O)[O-])n1	-29%	?	1%	?	?	56µM*
Cc1cccc(OCc2ccc(-c3nc(C#N)c(N4CCN(c5ccccc5)CC4)o3)o2)c1	-35%	-42%[59 µM]	12%	/	/	-38%
O=C(N/N=C/c1c(O)ccc2ccccc12)c1ccc(Br)o1	?	?	-6%	/	-3%	56µM*
O=C(CSc1nnc(-c2ccccc2O)o1)N1CCCCC1	-2%	10µM*	37%	/	5%	-31%
CC(C)(COP(=O)(O)OP(=O)(O)OC[C@H]1O[C@@H](n2cnc3c(N)ncnc32)[C@H](O)[C@@H]1OP(=O)(O)O)C(O)C(=O)NCCC(=O)NCCS (some centres not stated)	/	-30%[12.7 µM]	/	/	40µM*	/
c1ccc(CCC2Cc3ccccc3N2)cc1 (configuration not stated)	56µM*	-1%[0.501 µM]	-10%	-2%	/	?
COc1ccc(C)cc1N=Nc1ccc(O)c2ncccc12	8.9µM*	10µM*	7.9µM*	/	5%	18µM*
COc1ccc(OCC(=O)Nc2ccc(-c3nc4cc(C)cc(C)c4o3)cc2)cc1	-19%	-10%[59 µM]	27%	/	/	-4%
Cc1nn(C)c(-c2n[nH]c(=S)n2Cc2ccco2)c1Cl	22µM*	6.3µM*	11%	-4%	-16%	-11%
COc1ccc(-c2cc3c(=O)n(CC(=O)Nc4ccc(Br)c(C)c4)ccn3n2)cc1OC	-4%	21%[59 µM]	35%	/	/	0%
COc1cccc(/C=N/n2c(=S)n(C)c3cc(C)c(C)cc32)c1OC	-31%	?	7%	1%	4%	-4%[57.1 µM]
O=C1CCCC/C1=N\Nc1ccc(OCc2ccccc2)cc1	-29%	40µM*	-6%	6%	-1%	-23%
COc1cc2c(cc1OC)C(COc1cc(C)cc(C)c1)N(C(=O)COc1ccccc1)CC2 (configuration not stated)	-33%	?	9%	/	/	-29%
Cc1ccc(C(=O)Nc2nc3nc(C)cc(=O)n3[nH]2)cc1	?	12%[59 µM]	-9%	/	/	-4%

Compound activity as filed in PubChem.
